HT1080NT lethal = kills 2HG-producing HT-1080-NT fibrosarcoma cells; 1.6% of 360,000 active; Potency, µM (titrated, usually from 46.1 µM), inactives show top-dose activity, negative = less viability, actives largely listed as cytotoxic; HT-1080-NT fibrosarcoma viability, CellTiter-Glo ATP luminescence, 48 h;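 also: NT is the 2HG producing partner of a matched IDH1 knockdown line; 0% = DMSO-treated cells and -100% = media-only wells without cells; nearly all actives have a fitted effect of over 55% in size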
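Compounds were tested in concentration-response format on HT-1080-NT cells for 48 hours at 37 degrees C. Cell viability came from CellTiter-Glo luminescence; curves were classified by r2, response magnitude and activity.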
KB-3-1 tox = KB-3-1 parental cell cytotoxicity; 1.4% of 400,000 active; AID 1347075; KB-3-1 viability, CellTiter-Glo ATP luminescence, 72 h; Potency, µM (series often up to 46.1 µM), hits mostly cytotoxic; also: % is scaled to controls: 0 for no effect and ±100 for the full control effect; nearly all actives have a fitted effect of over 60% in size
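72 h, 37 °C compound treatment of KB-3-1 parental cells; CellTiter-Glo added, 10 min, luminescence read. Data corrected against DMSO-only plates and normalized before curve fitting.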
MCF10A rerep = inducers of DNA re-replication in MCF 10A breast cells; Potency, µM (highest dose often 46.1 µM), inactives show top-dose activity, positive = re-replication, most hits filed as activators; 2.9% of 350,000 active; MCF 10A DNA re-replication, Hoechst nuclear intensity, 48 h; also: % of control where 0% means no effect; nearly all actives have a fitted effect of over 50% in size
SW480 rerep = induces DNA re-replication in SW480 colon adenocarcinoma cells. AID 624297. 1.8% of 340,000 active. SW480 DNA re-replication, Hoechst DNA content imaging, 48 h. Potency, µM (titrated, usually from 46.1 µM), inactives show top-dose re-replication activation, hits mostly activators; also: % of control where 0% means no effect; nearly all actives have a fitted effect of over 55% in size
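Readout is total intensity of Hoechst-stained nuclei, excited at 405 nm and collected at 500-530 nm. Compound treatment lasted 48 hr at 37 C in 5% CO2 before staining.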
HT1080 IDH1KD tx = HT-1080 IDH1 knockdown cell toxicity (counter line). HT-1080 IDH1 knockdown viability, ATP luminescence, 48 h. Potency, µM (highest dose often 46.1 µM), for inactives: at the highest dose activity, negative = toxicity, most hits filed as cytotoxic. 2% of 360,000 active. AID 686971;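 also: 0% = DMSO wells and -100% = cell-free medium wells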
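Knockdown cells (IDH1KD HT-1080) received compounds 2 h after plating at 750 cells/well and were kept 48 h at 37 °C in 5% FBS RPMI. A CellTiter-Glo luminescence read gave % activity for curve fitting.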
KB-V1 MDR tox = kills drug-selected multidrug resistant KB-V1 cells | KB-V1 MDR cells viability, CellTiter-Glo, 72 h | Potency, µM (titrated, usually from 46.1 µM), most hits filed as cytotoxic | 3.4% of 400,000 active; also: % is scaled to controls: 0 for no effect and ±100 for the full control effect; nearly all actives have a fitted effect of over 60% in size
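Compound-treated KB-V1 multidrug-resistant cells, 72 h, 37 degrees C; viability by CellTiter-Glo. Fitted qHTS curves give the values.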
* hit, by the source's call; i = inactive; ? = inconclusive; · = not tested or not shown; ! = repeats disagree. This is a sample that favours compounds with a hit; in the whole collection about 8% have one here. Calls follow the shape of the dose curve; as a rule, active = well fitted curve in the direction sought with a large enough effect; inconclusive = small, poorly fitted or top-dose-only effect, or another doubt; inactive = no such curve, though single readings can be large; an effect the other way counts as inactive or inconclusive. Potency is read from the fitted curve at half-maximal effect.

SMILES | HT1080NT lethal | KB-3-1 tox | MCF10A rerep | SW480 rerep | HT1080 IDH1KD tx | KB-V1 MDR tox
CCOC(=O)c1sc(NC(=O)C(OC(C)=O)c2ccccc2)nc1C (configuration not stated) | 5% | i | 4% | 15% | 2% | i
Clc1ccc(-n2ncc3c(NCc4ccccn4)ncnc32)cc1 | -3% | i | 15% | -6% | -10% | 23µM*
COc1cc(/C=C/C(C)=NNc2ccccc2)ccc1O | ? | i | 16µM* | ? | ? | i
CCOc1ccc(CCN2C(=S)N([C@@H](CC(C)C)CN3CCC[C@@H]3CN3C(=S)NC[C@@H]3CC(C)C)C[C@@H]2Cc2ccc(O)cc2)cc1 | 23µM* | ? | · | · | 16µM* | i
CCN(CC)S(=O)(=O)c1cccc(C(=O)NC2CCCCC2)c1 | -13% | i | -3% | -2% | ? | 18µM*
CCN(CC)CCOC(=O)c1ccc(NC(=O)c2cn(-c3ccccc3)nc2-c2cccs2)cc1 | 21µM* | i | 21µM* | -8% | ? | i
COc1ccccc1/C=N\Nc1cn[nH]c(=O)c1Cl | -29% | i | 10% | -38% | ? | 8.2µM*
COc1ccc(C(=O)c2c(C(F)(F)F)oc3c2C(=O)c2ccccc2C3=O)cc1OC | 9.2µM* | 9.2µM* | ? | 0.73µM* | ? | 9.2µM*
COc1ccccc1N(O)C1CC(=O)N(c2ccc(Br)cc2)C1=O (configuration not stated) | -4% | i | ? | 5% | -13% | i
CC1=NN(C(N)=S)C(=O)C1N=Nc1ccc(S(N)(=O)=O)cc1 (configuration not stated) | -1% | i | -1% | 0% | 2% | i
O=C(c1ccc(Br)s1)N1CCN(c2ccccn2)CC1 | -1% | i | 0% | 6% | 1% | ?
Cc1onc(-c2ccccc2Cl)c1C(=O)Nc1ccc(-c2cn3cccnc3n2)cc1 | 1% | i | -3% | 0% | -5% | ?
CCOc1ccccc1N(C(=O)c1snc(C(N)=O)c1N)C(C(=O)NCCC(C)C)c1ccco1 (configuration not stated) | -11% | i | 19% | 16% | 0% | 13µM*
N#Cc1cc2c(=O)n3ccccc3nc2n(Cc2ccco2)c1=NC(=O)c1ccco1 | ? | i | 23µM* | 19% | ? | i
CC(C)(C)C(=O)Nc1nnc(-c2ccncc2)o1 | 15% | i | -3% | -4% | 9% | i
Cc1ccc(OCCNC(=O)CNC(=O)c2ccccc2Cl)cc1 | -2% | i | 6% | -8% | 11% | ?
Cc1nc(NCC(=O)c2c[nH]c3ccccc23)sc1C | · | ? | · | · | · | i
COc1ccc(S(=O)(=O)N2CCCC2CNC(=O)C(=O)Nc2cccc(F)c2)cc1 (configuration not stated) | 0% | i | 2% | 1% | -9% | 4.1µM*
COc1ccc(N2CCN(C(=O)c3cccc(NC(=O)c4nsc5ccccc45)c3)CC2)cc1 | · | i | · | · | · | i
COc1ccc(N(CC(=O)Nc2ccc(C)cc2)S(=O)(=O)c2c(C)noc2C)cc1 | -18% | i | 0% | -4% | -12% | i
CNC(=O)C1(C)Cc2c(-c3ccc4c(c3)OCO4)ccnc2O1 (configuration not stated) | 19% | i | · | · | 6% | i
Cc1ccc(-n2c(=O)[nH]c3c(C(N)=O)nc(C(C)C)nc32)cc1 | -5% | i | 8% | ? | -4% | i
O=C(C[n+]1cc(-c2ccccc2)n2c1CCCCC2)c1ccc(Cl)cc1 | -2% | ? | -5% | -14% | -3% | i
Cc1cc(CC(C)C)n(-c2nc3ccccc3c(=O)n2OCC(=O)N(C)C)n1 | -8% | i | 3% | -3% | -1% | i
O=C(Nc1cccc(O)c1)c1ccc(C(F)(F)F)cc1 | -20% | i | 3% | -147% | -2% | i
SMILES | HT1080NT lethal | KB-3-1 tox | MCF10A rerep | SW480 rerep | HT1080 IDH1KD tx | KB-V1 MDR tox
CCOc1ccc(C(=O)CC(=O)C(=O)NCCc2ccc(OC)c(OC)c2)cc1 | -4% | i | 14% | ? | -7% | 7.3µM*
O=C(NCc1ccc(F)cc1)c1noc2c1CCCC2 | -16% | i | -16% | ? | -17% | i
O=C(Nc1ccc(Cl)cc1)N1CCCN(Cc2ccc(F)cc2)C1 | ? | ? | 21µM* | ? | ? | ?
Nc1nc2c(nc(SCc3ccccc3Br)n2[C@@H]2O[C@H](CO)[C@@H](O)[C@H]2O)c(=O)[nH]1 | 17% | i | -3% | -1% | 5% | ?
CC(C)(C)C(=O)Cn1ncc(Cl)c(Cl)c1=O | 13µM* | i | 2.1µM* | ? | ? | ?
Cc1c(NC(=O)c2ccc(OC(C)C)cc2)cccc1-c1nc2ncccc2o1 | · | i | · | · | · | i
CCOC(=O)N1CCN(C(=O)CCSc2ccc(Cl)cc2)CC1 | 7% | i | 14% | -1% | 9% | 23µM*
COCCSc1nc2c(c(=O)[nH]c(=O)n2C)n1CCCc1ccccc1 | -10% | i | 1.5µM* | 6% | -6% | i
CC(=O)OCC[C@H](NS(=O)(=O)OCC(Cl)(Cl)Cl)c1ccccc1 | -5% | i | 16% | -5% | -5% | i
Cc1nn(C)c(C(=O)NC2C3CC4CC(C3)CC2C4)c1Cl (configuration not stated) | -4% | i | 15% | 23µM* | -16% | i
Cc1c2cnn(CC(=O)Nc3ccc(F)cc3F)c(=O)c2c(C)n1Cc1cccc(Cl)c1 | · | i | · | · | · | i
O=C(/C=C/c1ccco1)N1CCN(C/C=C/c2ccccc2)CC1 | 19% | i | ? | 7% | 7% | 15µM*
O=C(CCOc1ccccc1)NO | -1% | · | · | · | -2% | ·
COCCCN1C(=O)C(CC(=O)NCc2cccc3ccccc23)CC(C(=O)N2CCOCC2)=C1C (configuration not stated) | 18% | i | · | · | 20% | i
Cc1ccc(/C=C(\C#N)c2nc(-c3ccc(-c4ccccc4)cc3)cs2)cc1 | · | i | · | · | · | ?
COc1cc(OC)cc(C(=O)N/N=C/c2ccc(OC)c(COc3ccc4ccccc4c3)c2)c1 | ? | ? | ? | ? | 21µM* | ?
Cc1cccn2c(=O)c3cc(C#N)c(=NC(=O)c4ccncc4)n(CCCOC(C)C)c3nc12 | -12% | i | 4.6µM* | ? | -3% | i
Cc1c(C)c2cccnc2c2ncccc12 | 10µM* | 6.5µM* | ? | ? | 5.2µM* | ?
COc1ccc2c(c1)[nH]c1c(=O)n(Cc3ccco3)cnc12 | ? | ? | 0% | -8% | ? | 15µM*

Source: PubChem BioAssay
